Screening data (PubChem)
FBW7 activator = FBW7 E3 ligase activators, primary screen, biochemical, AlphaScreen, human; normalized activity (activation), % at 26.1 µM; AlphaScreen FBW7–phospho-cyclin E peptide binding, activator screen; F-box/WD repeat-containing protein 7 (Homo sapiens), Q969H0; hit rate 0.13% among 650,000; in the data active = normalized activity above about 1.9%;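 note: purified mutant Fbw7 with reduced substrate affinity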
MITF inh = MITF inhibitors, primary screen, biochemical, AlphaScreen, human; hit rate 0.91% among 650,000; AlphaScreen MITF homodimerization, bead proximity signal; inhibition, % at 2.6 µM; in the data active = inhibition above about 50%;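 note: 0% = vehicle wells with protein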
Target sequence (O75030 whole entry, looked up): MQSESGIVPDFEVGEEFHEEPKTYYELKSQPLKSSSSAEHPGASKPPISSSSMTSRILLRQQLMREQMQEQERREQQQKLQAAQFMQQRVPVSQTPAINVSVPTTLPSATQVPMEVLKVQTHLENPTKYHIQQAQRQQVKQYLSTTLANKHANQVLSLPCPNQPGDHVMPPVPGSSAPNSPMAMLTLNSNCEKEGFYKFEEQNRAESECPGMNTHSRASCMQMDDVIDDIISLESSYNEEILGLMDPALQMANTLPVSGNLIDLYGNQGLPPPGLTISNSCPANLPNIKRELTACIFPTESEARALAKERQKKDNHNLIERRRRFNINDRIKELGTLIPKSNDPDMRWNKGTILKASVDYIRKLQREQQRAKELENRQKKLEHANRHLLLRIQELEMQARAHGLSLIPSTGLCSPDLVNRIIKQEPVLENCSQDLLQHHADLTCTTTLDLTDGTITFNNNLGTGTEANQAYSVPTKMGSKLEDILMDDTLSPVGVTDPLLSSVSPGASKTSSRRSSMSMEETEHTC
TEAD-YAP inh = TEAD-YAP interaction inhibition, primary screen, TEAD-YAP interaction inhibitor project, luminescence, HEK-TIYL cells; TEAD-Gal4/YAP UAS-luciferase luminescence; inhibition, % at 9.12 µM; hit rate 1.4% among 640,000; AID 1259422, 2018; in the data active = inhibition above about 32%;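 note: 0% = median of test compound wells and 100% = reference inhibitor wells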
GPR151 activ = activators of human GPR151, primary screen, cell-based, PathHunter beta-arrestin, luminescence; activation, % at 11.2 µM; PathHunter beta-arrestin GPR151 cells; hit rate 1% among 650,000; in the data active = activation above about 4.9%;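 note: 0% = median of compound wells and 100% = cells with positive control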
MITF confirm = MITF inhibitors, retest of hits, confirmation, biochemical, AlphaScreen, triplicate; shares compounds with MITF inh; AlphaScreen MITF homodimerization, biotin/His-MITF beads; inhibition, % at 2.6 µM; hit rate 16% among 4,700; AID 1259372, 2018;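 active = inhibition above a cutoff derived from the DMSO control wells, cut at about 28% in these data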;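 note: 0% = MITF dimer wells with DMSO only; inhibitors lower the bead chemiluminescence by keeping MITF from dimerizing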
AlphaScreen DR = AlphaScreen optical interference compounds, dose response, counter-screen, biochemical, HTS | shares compounds with MITF inh | AlphaScreen optical interference counterscreen, cell-free | AID 1259373, 2018 | hit rate 6% among 480 | IC50, µM; call rule not given here
AlphaScreen intf2 = AlphaScreen optical interference compounds, counter-screen for MITF inhibitor project, biochemical, triplicate. shares compounds with MITF inh. LysRS AlphaScreen counterscreen, signal interference. inhibition, % at 2.6 µM. hit rate 7.6% among 4,700. AID 1259376, 2018;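 active = inhibition above a cutoff derived from the DMSO control wells, cut at about 30% in these data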
Active calls of the source: *; ! = repeats disagree. An excerpt weighted towards active compounds, which were near 3.4% of everything screened.

How did c1ccc(OCCNc2cc(Nc3ccccn3)ncn2)cc1 do in these assays?
FBW7 activator: 0; MITF inh: 8; TEAD-YAP inh: 2; GPR151 activ: 1

Results for CC(=O)N(C)c1ccc(OCC(O)CN2CCN(c3ccccn3)CC2)cc1 (stereo unspecified) ?
FBW7 activator: 0; MITF inh: 65*; TEAD-YAP inh: -1; GPR151 activ: -1; MITF confirm: 6; AlphaScreen intf2: 13

How did N=C1/C(=C\c2ccc(SCc3ccco3)o2)C(=O)N=C2SC(N3CCCC3)=NN12 do in these assays?
FBW7 activator: 0; MITF inh: 18; TEAD-YAP inh: 1; GPR151 activ: -1

What do the screens show for `O=C(Nc1cccc(O)c1)/C(=C/c1ccc([N+](=O)[O-])cc1)NC(=O)c1ccccc1`?
FBW7 activator: 0; MITF inh: 52*; TEAD-YAP inh: 6; GPR151 activ: 0; MITF confirm: -9; AlphaScreen intf2: -2

How did CN1C(=O)[C@H]2CN(C(=O)NC3CCCCC3)CCN2C(=O)[C@@H]1Cc1ccccc1 do in these assays?
FBW7 activator: 0; MITF inh: 74*; TEAD-YAP inh: 1; GPR151 activ: 1; MITF confirm: 69*; AlphaScreen DR: >6.5; AlphaScreen intf2: -11

What do the screens show for `CCCNc1nc(NCC)nc2c1ncn2C1CCCCC1`?
FBW7 activator: 0; MITF inh: 69*; TEAD-YAP inh: 1; GPR151 activ: 0; MITF confirm: 2; AlphaScreen intf2: 5

How did COc1ccccc1N1CCN(CCCOc2ccc(F)cc2)CC1 do in these assays?
FBW7 activator: 0; MITF inh: 60*; TEAD-YAP inh: 9; GPR151 activ: 1; MITF confirm: 7; AlphaScreen intf2: 12

What do the screens show for `CC1CCCCN1CC(=O)Nc1ccccc1N1CCCCC1` (stereo unspecified)?
FBW7 activator: 0; MITF inh: 53*; TEAD-YAP inh: -5; GPR151 activ: 1; MITF confirm: 6; AlphaScreen intf2: 12

What do the screens show for `COCC1CCCN(Cc2c(C(=O)N3CCCN(C)CC3)nc3sccn23)C1` (stereo unspecified)?
FBW7 activator: 0; MITF inh: 8; TEAD-YAP inh: 1; GPR151 activ: 0

How did COC(=O)CSC1=C(C#N)C(c2ccc(Cl)cc2)C(C(=O)OC(C)(C)C)=C(C)N1 (stereo unspecified) do in these assays?
FBW7 activator: 0; MITF inh: -8; TEAD-YAP inh: -22; GPR151 activ: 3

How did O=[N+]([O-])c1ccccc1CN1CCN(Cc2ccncc2)CC1 do in these assays?
FBW7 activator: 0; MITF inh: 65*; TEAD-YAP inh: -3; GPR151 activ: 0; MITF confirm: 3; AlphaScreen intf2: 1

Results for COC(=O)C(=O)Nc1nnc(C2CCCCC2)s1 ?
FBW7 activator: 0; MITF inh: 67*; TEAD-YAP inh: -4; GPR151 activ: -1; MITF confirm: 9; AlphaScreen intf2: 13

Results for O=C(NN1C(=O)c2ccc(Oc3cccc([N+](=O)[O-])c3)cc2C1=O)c1cccnc1 ?
FBW7 activator: 0; MITF inh: 4; TEAD-YAP inh: -11; GPR151 activ: 1

How did CCCCC[C@H](O)/C=C/[C@H]1C=CC(=O)[C@@H]1CCCCCCC(=O)NCCCCCNC(=O)CCCCC1SC[C@@H]2NC(=O)N[C@H]12 (stereo partly specified) do in these assays?
MITF inh: 124*; GPR151 activ: -2; MITF confirm: 123*; AlphaScreen intf2: 101*

Results for COc1ccc(C(CNCCC(=O)O)N(C)C)cc1 (stereo unspecified) ?
FBW7 activator: 0; MITF inh: 55*; TEAD-YAP inh: -5; GPR151 activ: -1; MITF confirm: -1; AlphaScreen intf2: -1

Results for Cc1cccn2c(CNC3CCCc4ccccc43)c(C(=O)N3CCOCC3)nc12 (stereo unspecified) ?
FBW7 activator: 0; MITF inh: -4; TEAD-YAP inh: -7; GPR151 activ: -1
